This is an account of results in PubChem BioAssay (EPA / NIEHS).

Values joined by “and” are separate entries in the source; they are usually repeats but may differ in a detail not shown here. Identical values can stand only once. Inconclusive results are not listed. A structure can be active in one record and inactive in another. Active and inactive are the calls of the source. Rule for the calls: active = hit-call score of the fitted dose curve at least 0.9, where 1 is the maximum; inconclusive = response in the unintended direction; inactive = score below 0.9.

Broadly, the AC50 is the concentration giving half of the maximal activity seen.

This experiment can be described thus: Tanguay_ZF_120hpf_JAW_legacy: (Legacy) Oregon State University Tanguay Lab 120 Hour Post-fertilization zebrafish Assay for Jaw Malformation (AID 2283638).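 For AC50: active means more embryos with jaw malformation than DMSO controls.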 The method, then: Tanguay_ZF_120hpf_legacy is a whole embryo, multiplexed endpoint assay using zebrafish larvae exposed for 120 hours post fertilization on a 96-well plate.Tanguay_ZF_120hpf_JAW_legacy is one of one assay component(s) measured or calculated from the Tanguay_ZF_120hpf_legacy assay. It is designed to make measurements of zebrafish development as detected with brightfield microscopy of developing zebrafish embryos.Data from the assay component Tanguay_ZF_120hpf_JAW_legacy was analyzed into 1 assay endpoints. This assay endpoint, Tanguay_ZF_120hpf_JAW_legacy, was analyzed in the positive analysis fitting direction relative to DMSO as the negative control and baseline of activity. Using a type of morphology reporter, gain-of-signal activity can be used to understand changes in developmentals as they relate to the whole embryo. To generalize the intended target to other relatable targets, this assay endpoint is annotated to the zebrafish development intended target family, where the subfamily is embryonic jaw development.
Zebrafish husbandry: Tropical 5D wild-type adult zebrafish were housed in at an approximate density of 1000 per 100 gallon tank at the Sinnhuber Aquatic Research Laboratory, Oregon State University, Corvallis, OR. Each tank was kept at standard laboratory conditions of 28C on a 14-h light/10-h dark photoperiod in fish water consisting of reverse osmosis water supplemented with a commercially available salt (Instant Ocean). Spawning funnels were placed into the tanks the night prior, and embryos were collected and staged. To increase bioavailability, the chorion was enzymatically removed using pronase (63.6mg/ml, >/= 3.5U/mg, Sigma-Aldrich: P5147) at 4 hours post fertilization (hpf) using a custom automated dechorionator.Chemical exposures: Six hpf dechorionated embryos were placed 1 embryo per well in a 96-well plate prefilled with 90 ul of EM using automated embryo placement systems (AEPS). Ten microliters of each row of dilution plate 2 was added to 2 exposure plates. The final DMSO concentration used was 0.64% (vol/vol). Thirty-two embryos were also exposed to 5uM trimethyltin chloride (positive control). Plates were sealed to prevent evaporation and foil covered to reduce light exposure and kept in a 28C incubator. Embryos were statically exposed until 120 hpf. At 24 hpf, embryos were assessed for photomotor response using a custom photomotor response analysis tool (PRAT) and for developmental toxicity endpoints (MO24: mortality at 24 hpf, DP: developmental progression, SM: spontaneous movement, and NC: notochord distortion). At 120 hpf, locomotor activity was measured using Viewpoint Zebralab and assessed for 18 endpoints. Zebrafish acquisition and analysis program (ZAAP), a custom program designed to inventory, acquire, and manage zebrafish data, was used to collect developmental endpoints as either present or absent (i.e., binary responses were recorded). If mortality occurred for an embryo (at either 24 or 120 hpf), the non-mortality endpoints were not measured.
Regarding `CCCOC(=O)c1ccc(C(=O)OCCC)nc1`, the compound was called inactive.

As to `C[C@]12C[C@H](O)[C@H]3[C@@H](CCC4=CC(=O)CC[C@@]43C)[C@@H]1CC[C@@H]2C(=O)CO`, the outcome was inactive.

Regarding `CCN(CC)C(=O)c1cccc(C)c1`, the compound was classed as inactive.

As to `CCCCCOC(=O)COc1cc(N2C(=O)C3=C(CCCC3)C2=O)c(F)cc1Cl`, the compound was called inactive.

With `CCOC(=O)c1ccc(O)cc1`, the outcome was inactive.

For the compound `CC(C)(C)[C@@H](O)[C@@H](Cc1ccc(Cl)cc1)n1cncn1`, the result was inactive.

With `O=C(Nc1ccc([N+](=O)[O-])cc1Cl)c1cc(Cl)ccc1O`, the call was inactive.

For the compound `CCCCOC(=O)C(C)Oc1ccc(Oc2ccc(C(F)(F)F)cn2)cc1` (stereo not given), the result was inactive.

As to `CCCOC(=O)NCCCN(C)C`, the call was inactive.

Regarding `S=C([S-])NCCNC(=S)[S-].[Mn+2]`, the call was inactive.

For the compound `COc1c(Cl)ccc(Cl)c1C(=O)O`, the call was inactive.

Turning to `CCCN(CCC)C(=O)SCC`, the result was inactive.

Take `CC(C)CCCCCCc1ccc(O)cc1`: the compound was classed as inactive.

For the compound `c1ccc(Nc2ccccc2)cc1`, the AC50 is 20.7 µM (active).

As to `CCSC(=O)N(CC(C)C)CC(C)C`, the call was inactive.

Take `CCOC(=O)C(C)Oc1ccc(Oc2nc3ccc(Cl)cc3o2)cc1` (stereo not given): the call was inactive.

Regarding `CCCN(CCC)c1c([N+](=O)[O-])cc(C(F)(F)F)c(N)c1[N+](=O)[O-]`, the call was inactive.

In the case of `CSC(=O)c1cccc2nnsc12`, the result was inactive.

As for `CC(C)(c1ccc(O)cc1)c1ccc(O)cc1`, the concentration at half-maximal activity (AC50) is 41.7 µM (active) and 36.1 µM (active); the outcome was inactive.

`S=C(S)NCCNC(=S)S.[Mn+2].[S-]C([S-])=NCCN=C([S-])[S-].[Zn+2]`: the compound was called inactive.

Turning to `O=C(O)c1ccccc1`, the outcome was inactive.

In the case of `COC(=O)CSc1cc(N=c2sc(=O)n3n2CCCC3)c(F)cc1Cl`, the result was inactive.

Consider `CC1(C)C(C=C(Cl)Cl)C1C(=O)OCc1cccc(Oc2ccccc2)c1` (stereo not given), for which the outcome was inactive.

Regarding `COCCO`, the compound was called inactive.

As to `C=CCOC(Cn1ccnc1)c1ccc(Cl)cc1Cl` (stereo not given), the AC50 was 3.98 µM (active).

On to `CCN(Cc1c(F)cccc1Cl)c1c([N+](=O)[O-])cc(C(F)(F)F)cc1[N+](=O)[O-]`, for which the compound was classed as inactive.

`CCCCC(CC)COC(=O)c1ccccc1C(=O)O` (stereo not given): the outcome was inactive.

As to `O=C(c1ccccc1)C1CCCCC1`, the call was inactive.

Consider `OB(O)O`, for which the compound was called inactive.

Turning to `O=C(c1ccc(O)cc1O)c1ccc(O)cc1O`, the outcome was inactive.

On to `C#C[C@]1(O)CC[C@H]2[C@@H]3CCC4=CC(=O)CC[C@@H]4[C@H]3CC[C@@]21CC`, for which the result was inactive.

Turning to `N[C@@H](Cc1cc(I)c(Oc2ccc(O)c(I)c2)c(I)c1)C(=O)O`, the AC50 is 0.00171 µM (active).

On to `C#CCOC(=O)[C@@H](C)Oc1ccc(Oc2ncc(Cl)cc2F)cc1`, for which the outcome was inactive.

For `C[C@]12CC[C@@H]3c4ccc(O)cc4C[C@@H](CCCCCCCCCS(=O)CCCC(F)(F)C(F)(F)F)[C@H]3[C@@H]1CC[C@@H]2O` (stereo not given in full), the compound was classed as inactive.

For `CCCCC(CC)CN1C(=O)C2C3C=CC(C3)C2C1=O` (stereo not given), the call was inactive.

On to `CCOC(=O)NCCOc1ccc(Oc2ccccc2)cc1`, for which the compound was classed as inactive.

Consider `CCCCOCCOCCOCc1cc2c(cc1CCC)OCO2`, for which the compound was classed as inactive.

For `c1ccc2[nH]c(-c3cscn3)nc2c1`, the compound was classed as inactive.

Regarding `CCOC(=O)C(C)Oc1ccc(Oc2cnc3cc(Cl)ccc3n2)cc1` (stereo not given), the outcome was inactive.
